Test results published in PubChem BioAssay (Tox21).
Results filed as inconclusive are left out. Unmarked numbers belong to inactive results. The call rests on the fitted dose curve.

The compounds below were run against Vitamin D3 receptor (Homo sapiens) (UniProt P11473) (assay: qHTS assay to identify small molecule agonists of the vitamin D receptor (VDR) signaling pathway (AID 743222)). Conditions: HEK293T VDR-UAS-bla, beta-lactamase FRET ratio, 16 h; series mostly up to 63.5 µM; activation: at the top concentration.
Vitamin D3 receptor (Homo sapiens), sequence (P11473 whole entry, looked up): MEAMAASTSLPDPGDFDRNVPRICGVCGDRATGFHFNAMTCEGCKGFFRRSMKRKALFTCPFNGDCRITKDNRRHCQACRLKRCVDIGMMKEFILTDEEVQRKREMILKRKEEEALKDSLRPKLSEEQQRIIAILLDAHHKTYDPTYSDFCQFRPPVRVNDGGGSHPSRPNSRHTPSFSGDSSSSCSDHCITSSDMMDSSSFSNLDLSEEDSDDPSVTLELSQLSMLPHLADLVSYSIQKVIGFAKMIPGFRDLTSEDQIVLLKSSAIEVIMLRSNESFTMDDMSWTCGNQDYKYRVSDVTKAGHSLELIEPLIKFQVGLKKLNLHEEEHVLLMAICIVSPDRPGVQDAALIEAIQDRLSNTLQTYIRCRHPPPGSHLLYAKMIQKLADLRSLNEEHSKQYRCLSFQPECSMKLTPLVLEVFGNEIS
Text: National Center for Advancing Translational Sciences [NCATS]
NIH Chemical Genomics Center [NCGC]
U.S. Environmental Protection Agency [EPA]
National Institutes of Environmental Health Sciences [NIEHS]
National Toxicology Program [NTP]
U.S. Food and Drug Administration [FDA]
The vitamin D receptor (VDR), a member of nuclear hormone receptor superfamily, plays a critical role in calcium homeostasis and bone metabolism. It is also involved in cell differentiation and growth, and thrombogenicity.
Tox21 Assay Protocol Summary:
VDR-bla cells were dispensed at 2,000 cells/6 uL/well into black wall/clear-bottom 1536-well plates using a Multidrop Combi (Thermo Fisher Scientific, Waltham, MA) dispenser. After the assay plates were incubated at a 37C and 5% CO2 for 4 h, 23 nL of compounds dissolved in DMSO, positive controls or DMSO only was transferred to the assay plate by a Pintool station (Kalypsys, San Diego, CA). The plates were incubated at 37C and 5% CO2 for 16 h. After 1 uL of LiveBLAzerTM B/G FRET substrate was added using a Bioraptr Flying Reagent Dispenser (FRD) workstation (Beckman Coulter, Indianapolis, IN, USA), the plates were incubated at room temperature for 2 h, and fluorescence intensity was measured by an Envision plate reader (PerkinElmer, Shelton, CT).
On the % scale 0 is the no-effect control and ±100 the full control effect.

Row | Structure (SMILES) | activation
1 | CCCCON=O | -1.48% [at 81.1 µM]
2 | CC(O)C(=O)[O][Hg][c]1ccccc1 (stereo not given) | 1.07%
3 | C=CCOC(=O)c1ccccc1N | -0.948% [at 81.1 µM]
4 | O=S1OCC2C(CO1)C1(Cl)C(Cl)=C(Cl)C2(Cl)C1(Cl)Cl (stereo not given) | 10.4%
5 | O=c1[nH]c(Cl)c(Cl)cc1Cl | -6.82%
6 | [C-]1=CC=CC1.[Cl][Zr+2][Cl].c1cc[cH-]c1 | 7.52% [at 81.1 µM]
7 | CCC(C)Br (stereo not given) | 9.09% [at 81.1 µM]
8 | S=C=Nc1ccccc1 | 0.823% [at 81.1 µM]
9 | CNC(C)(C)Cc1ccccc1 | -5.25%
10 | N#Cc1c[nH]cc1-c1cccc2c1OC(F)(F)O2 | 1.52%
11 | O=C(O)CCCCCCNC1c2ccccc2CCc2ccccc21 | -1.29%
12 | CN1C(=O)[C@@H](NC(=O)c2cc3ccccc3[nH]2)N=C(c2ccccc2)c2ccccc21 | 0.84%
13 | BrCCCBr | 1.52% [at 81.1 µM]
14 | O=c1[nH]c2cc(Cl)ccc2n1C1CCNCC1 | 0.0314%
15 | N#Cc1ccc(N(CC(N)=O)CC(F)(F)F)cc1C(F)(F)F | 0.522%
16 | [Cl][Hg][c]1ccccc1 | 11.1%
17 | CCCCCON=O | -7.58% [at 81.1 µM]
18 | CC(C)=CCN1CC[C@@]2(C)c3cc(O)ccc3C[C@@H]1[C@@H]2C | 0.37% [at 81.1 µM]
19 | CN | 6.82% [at 81.1 µM]
20 | CC1=C2C[C@H]3[C@@H](CC=C4C[C@@H](O)CC[C@@]43C)[C@@H]2CC[C@]12O[C@@H]1C[C@H](C)CN[C@H]1[C@H]2C | -9.89%

Row | Structure (SMILES) | activation
21 | CC1CCCC1 | -10.5%
22 | CC(=O)C(Cl)C(=O)N(C)C (stereo not given) | -9.63%
23 | ClC(Cl)C(Cl)(Cl)Cl | 5.49%
24 | c1cc[n+]2c(c1)-c1cccc[n+]1CC2 | 8.2%
25 | CN1[C@@H]2CC[C@H]1CC(O)C2 (stereo not given in full) | -0.829% [at 81.1 µM]
26 | O=[N+]([O-])c1ccc(CCl)cc1 | 1.93%
27 | COC(=O)c1cc(Oc2ccc(Cl)cc2Cl)ccc1[N+](=O)[O-] | 0.443%
28 | Cc1ccc2cc3c(ccc4ccccc43)c3c2c1CC3 | 3.29%
29 | O=C1C2(Cl)C3(Cl)C4(Cl)C(Cl)(Cl)C5(Cl)C3(Cl)C1(Cl)C5(Cl)C24Cl (stereo not given) | -0.199%
30 | CSSC | -5.3% [at 81.1 µM]
31 | O=c1c2ccccc2c(=O)c2c1cc(Cl)c1[nH]c3c([nH]c12)c(Cl)cc1c(=O)c2ccccc2c(=O)c13 | -0.0455%
32 | CCC1(CC)C(=O)N=C(O)NC1=O | 0.862%
33 | COC(=O)/C=C(\C)OP(=O)(OC)OC | 16.4%
34 | Cc1nn(-c2cc(NS(C)(=O)=O)c(Cl)cc2Cl)c(=O)n1C(F)F | 2.26%
35 | Clc1c(Cl)c(Cl)c(Cl)c(Cl)c1Cl | -0.148% [at 6.01 µM]
36 | CCN(CC)C(=O)N[C@@H]1C=C2c3cccc4[nH]cc(c34)C[C@@H]2N(C)C1 | 1.57%
37 | CC[N+]1(CC)CCC(OC(=O)C(O)(c2ccccc2)c2ccccc2)C1 (stereo not given) | 7.07%
38 | CCCCC/C=C\C/C=C\C/C=C\C/C=C\CCCC(=O)NCC(=O)O | -12%
39 | CC(Cc1ccccc1)N(C)Cc1ccco1 (stereo not given) | 5.19%
40 | C1=CCC=C1 | 4.4%
